Assay results published in PubChem BioAssay AID540333 (Southern Research Specialized Biocontainment Screening …, 2011).
Screen size: about 10,000 compounds; about 320 (3.2%) were called active. Rule as the data show it: active = CPE inhibition mostly above about 9.1% (no sharp cut-off); inactive = mostly below about 7.2%. The list comes from a sample in which actives are over-represented; it also holds similar structures and randomly drawn compounds.

Experiment: Dengue virus cytopathic effect inhibitors, cell-based, CPE readout, HTS (AID 540333)
Conditions: Dengue virus CPE inhibition in host cells, at 20 µM; active compounds read high

Structure (SMILES) | CPE inhibition
CCOC(=O)C(=CNc1ccc(NC2=NCC(C)S2)cc1)C(=O)OCC (stereo not given) | 10.9% (active)
O=C1S/C(=C\c2ccccc2)C(=O)N1CC(O)Cn1c2ccccc2c2ccccc21 (stereo not given) | inactive
Cc1ccc(-n2c(SCC(N)=O)nc(O)cc2=O)cc1 | 1.35% (inactive)
CCCCOC(=O)/C=C/c1ccc(OC(=O)OC)c(OC(=O)OC)c1 | inactive
COCCCNC(=O)c1cccc2c(=O)c(C)c(-c3ccccc3)oc12 | 0.515% (inactive)
O=S(=O)(NC1CCCCC1Sc1ncccn1)c1ccccc1 (stereo not given) | inactive
COc1cc(C#Cc2c(C=O)n(C)c3ccccc23)cc(OC)c1 | 8.36% (active)
CCCCCCSc1ccc([C@@H]2[C@@H]3C(=O)N(CC)C(=O)[C@@H]3[C@]3(C(=O)OC)CCCCN23)cc1 | 16.4% (active)
Cc1ccc2nc(-c3cccc(NS(C)(=O)=O)c3)cc(-c3ccccc3)c2c1 | 24.6% (active)
Cc1ccc(-c2cc3c(n2-c2ccc(C(=O)O)cc2)CCCC3=O)cc1 | inactive
CCOC(=O)c1sc(NC(=S)NC(=O)c2ccccc2)c(C(=O)OCC)c1C | 3.5% (inactive)
COc1ccc(-c2nc3ccccn3c2/N=C/c2ccc(OC)c(OC)c2)cc1O | 0.31% (inactive)
Cc1ccc(NC(=O)c2cncc(Br)c2)cc1S(=O)(=O)N(C)C | inactive
Cc1c(N=C2NC(=O)/C(=C/c3ccc(O)cc3)S2)c(=O)n(-c2ccccc2)n1C | 0.27% (inactive)
CC(C)C[C@@H](COc1ccccc1)N1CCN(Cc2ccccc2)CCC1=O | 0.51% (inactive)
COc1ccc(C2CC(c3ccccc3OC(C)=O)=NN2C(=O)/C=C/c2ccccc2)cc1 (stereo not given) | 7.79% (active)
CCOC(=O)c1c(NC(=O)c2ccccc2N(C)S(=O)(=O)c2ccccc2)sc2c1CCCC2 | 0.225% (inactive)
O=C(CCC(=O)N1CCN(S(=O)(=O)c2ccc(Cl)cc2)CC1)NCc1ccccc1 | 0.355% (inactive)
CC12CCC(C(=O)N(c3cccc(Cl)c3)C1=O)C2(C)C (stereo not given) | inactive
CCOC(=O)C(=O)NNc1ccc(C)cc1 | inactive
O=[N+]([O-])c1ccc(-c2nnc(-c3ccccc3)c(NCCCO)n2)cc1 | inactive
O=C(OCC(=O)N1CCCCC1)c1cc(NS(=O)(=O)c2ccc(Cl)c([N+](=O)[O-])c2)ccc1O | 0.48% (inactive)
CCN(C(=O)COC(=O)/C=C/c1ccc(O)c(OC)c1)C1CCS(=O)(=O)C1 (stereo not given) | 0.935% (inactive)

Structure (SMILES) | CPE inhibition
O=C1C2C(c3ccccc3)(C(=O)N1c1ccc(Cl)cc1)C2(c1ccccc1)c1ccccc1 (stereo not given) | 1.7% (inactive)
COCCCNC(=S)NC1CCCCC1 | inactive
CC1(C)CC(=O)C2=C(C1)NC1=C(C(=O)c3ccccc31)C2c1ccc(O)cc1 (stereo not given) | 2.13% (inactive)
FC(F)Oc1ccc(NC(=S)NCc2ccccc2)cc1 | inactive
Cc1cccc([C@@H]2[C@@H]3C(=O)N(Cc4ccccc4)C(=O)[C@@H]3[C@]3(Cc4ccccc4)C(=O)N(c4ccccc4)C(=O)N23)c1 | 0.915% (inactive)
Cc1cccc(NC(=S)N2CCCCC2)c1 | 0.28% (inactive)
COc1ccc([C@@H]2[C@@H]3C(=O)N(C(C)(C)C)C(=O)[C@@H]3[C@]3(C)C(=O)N(c4cccc(Cl)c4)C(=O)N23)cc1 | 0.865% (inactive)
Cc1ccc(S(=O)(=O)Nc2ccc(NC(=O)Nc3ccc(F)cc3F)cc2)cc1 | 10.3% (inactive)
CCCCCC(=O)Nc1ccccc1N1CCOCC1 | 0.445% (inactive)
O=c1[nH]cnc2c1c(-c1ccccc1)cn2-c1ccc(Br)cc1 | 11.8% (active)
CCOC(=O)C1=C(Nc2ccccc2)CC(C)(O)C(C(=O)OCC)C1c1ccccc1 (stereo not given) | 0.14% (inactive)
Cc1ccc(OCC(=O)NCC(=O)Nc2ccc(F)c(F)c2F)c([N+](=O)[O-])n1 | 0.32% (inactive)
CC1CN(CC(=O)Nc2ccccc2Sc2ccccc2)CC(C)O1 (stereo not given) | 0.145% (inactive)
COc1ccc(NC(=O)CCCC2CCCCC2)cc1S(=O)(=O)N1CCCCC1 | 0.425% (inactive)
CCOc1cccc(OCCOCCN(C)C)c1 | inactive
Cc1ccccc1NC(=O)C1CCCN1/C=C/C(=O)C(F)(F)F (stereo not given) | inactive
CSc1sc(C)cc1/C=N/O | inactive
CCOc1ccccc1NC(=O)c1cc(C(=O)c2cc(OC)ccc2O)coc1=N | inactive
O=C(/C=C\Nc1ccc(Br)cc1)c1cccnc1 | 0.09% (inactive)
Cc1cc(O)c(C2=Nc3ccccc3SC(c3ccc(Cl)cc3)C2)c(=O)o1 (stereo not given) | 5.1% (inactive)
COc1ccc(C2C3CCCCC3(O)CCN2C(=O)c2cccs2)cc1 (stereo not given) | 2.42% (inactive)
O=C(NC(Cc1c[nH]c2ccccc12)C(=O)OCC(=O)c1cccc2ccccc12)c1cccs1 (stereo not given) | inactive
